From PubChem BioAssay
IL-1B inflam inh: inflammasome signaling inhibition, IL-1 beta readout; THP-1 LPS/ATP IL-1B secretion, AlphaLISA, 16 h; stronger effect = lower value; activity change, % at 57.5 µM; 360,000 compounds, 4.7% hits; AID 743279; in the data active means activity change below about -50%; inconclusive means mostly about -30% to -49%
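Secreted IL-1B measured by AlphaLISA bead assay after 16 h compound exposure of THP-1 cells; compounds (final up to 57.5 uM) added 1 h before LPS (250 ng/mL) and ATP (1.25 mM) stimulation; lower signal means less secretion.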
USP2a block: USP2a (human) protease inhibition | USP2 core, Ub-CHOP2 coupled fluorogenic reporter, 485/531 | Potency, µM (doses to about 38.3 µM), actives largely listed as inhibitors | 330,000 compounds, 0.01% hits | AID 463254
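Deubiquitinase activity read as fluorescence (485/531 nm) after Ub-CHOP2 cleavage activates the enterokinase reporter on its substrate; USP2 core 10nM, Ub-CHOP2 and substrate 25nM each, 30min compound preincubation then 60min RT; data normalized to NEM, curves fitted.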
USP1-UAF1 inh: USP1/UAF1 (human) deubiquitinase inhibition; O94782; recombinant USP1/UAF1, Ub-Rhodamine cleavage fluorescence; Potency, µM (highest dose often 57.1 µM), actives largely listed as inhibitors; 390,000 compounds, 0.23% hits; AID 743255; further: nearly all actives have a fitted effect of over 60% in size
Target sequence (O94782 whole entry, looked up): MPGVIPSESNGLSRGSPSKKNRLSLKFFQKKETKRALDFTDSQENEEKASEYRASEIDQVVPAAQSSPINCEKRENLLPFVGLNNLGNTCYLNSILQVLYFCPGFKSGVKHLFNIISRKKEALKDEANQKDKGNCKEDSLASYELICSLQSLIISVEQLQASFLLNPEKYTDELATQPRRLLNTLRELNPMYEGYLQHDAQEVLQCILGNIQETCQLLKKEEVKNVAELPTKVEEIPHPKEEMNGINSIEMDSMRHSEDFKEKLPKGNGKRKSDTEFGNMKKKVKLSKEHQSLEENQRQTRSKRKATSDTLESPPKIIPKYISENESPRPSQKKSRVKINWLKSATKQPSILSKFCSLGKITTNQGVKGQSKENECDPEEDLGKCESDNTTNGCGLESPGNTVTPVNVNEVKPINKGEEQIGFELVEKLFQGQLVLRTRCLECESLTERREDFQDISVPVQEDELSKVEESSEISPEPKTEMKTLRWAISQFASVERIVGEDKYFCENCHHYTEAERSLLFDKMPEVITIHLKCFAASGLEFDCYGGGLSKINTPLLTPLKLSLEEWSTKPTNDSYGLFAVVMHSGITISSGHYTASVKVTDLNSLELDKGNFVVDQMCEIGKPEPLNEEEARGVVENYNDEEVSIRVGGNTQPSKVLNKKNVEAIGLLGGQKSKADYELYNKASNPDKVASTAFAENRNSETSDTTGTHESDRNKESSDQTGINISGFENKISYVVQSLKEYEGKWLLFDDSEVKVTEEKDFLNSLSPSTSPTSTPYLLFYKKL
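High-throughput fluorogenic screen: 1nM USP1/UAF1 complex, Ub-Rho substrate 150nM final, 50mM HEPES pH 7.8 with 0.5mM EDTA, 0.1 mg/ml BSA, 1mM TCEP and 0.01% Tween-20.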
S2 tox: cell viability loss in ATXN counter-screen. Potency, µM (doses to about 56.7 µM), actives largely listed as cytotoxic. S2 cells (HEK-293 line with an ATXN2-luciferase reporter) viability, CellTiter-Fluor protease fluorescence, 24 h. AID 651635. 400,000 compounds, 0.49% hits; further: nearly all actives have a fitted effect of over 40% in size
ATXN2 expr inh: reduces ATXN2 reporter expression in HEK-293 cells; HEK-293 ATXN2-luciferase reporter, luminescence, 24 h; Potency, µM (top dose mostly 57 µM), usual class: inhibitors; 360,000 compounds, 0.72% hits; further: nearly all actives have a fitted effect of over 55% in size
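qHTS (up to 57 uM final) was run with 24 h compound exposure of reporter cells at 37 °C. Each well was multiplexed: SteadyGlo luminescence measured ATXN2-luciferase expression after a fluorogenic Gly-Phe-AFC viability readout (25 uM final).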
Hits are given with their value; - = inactive; ? = inconclusive; . = no result shown. Hits are enriched below; roughly 4.8% of the tested compounds scored in any of these assays. Unless noted, the call rests on the fitted dose curve; in most records, active means well fitted curve in the direction sought with a large enough effect; inconclusive means small, poorly fitted or top-dose-only effect, or another doubt; inactive means no such curve, though single readings can be large; an effect the other way counts as inactive or inconclusive.

SMILES | IL-1B inflam inh | USP2a block | USP1-UAF1 inh | S2 tox | ATXN2 expr inh
Cc1cc(C)n(CC(=O)O)n1 | - | - | - | - | -
CCOc1ccc(-c2nc(C#N)c(N3CCCCCC3)o2)cc1 | -61 | - | - | - | -
CCCOc1ccc(/C=N/NC(=O)CN2CCCCC2)cc1OCC | - | - | - | - | -
CCOC(=O)N1CCN(c2nnc(-c3ccccc3)c3ccccc23)CC1 | ? | - | - | - | -
Cc1ccc(C(=O)N[C@H](C(=O)Nc2cccc(S(=O)(=O)N3CCOCC3)c2)C(C)C)cc1 | - | . | - | - | .
CCOc1ccc(/C=C/[N+](=O)[O-])c2ccccc12 | -101 | - | - | ? | 25µM
CCOc1ccccc1CNC(=O)Cn1c(=O)c2cccn2c2ccc(F)cc21 | . | . | - | . | .
CCOC(=O)C1(CCOc2ccccc2)CCN(Cc2ccc(O)cc2)CC1 | - | - | - | - | -
Cc1nn(CCc2nn[nH]n2)c2nc(-c3ccc(C4CCCCC4)cc3)cc(C(F)(F)F)c12 | -105 | - | ? | - | -
CC1(C(=O)Nc2cccc3cccnc23)CCN1Cc1ccccc1OC(F)F (stereo not drawn) | - | . | . | ? | ?
CCC(C(=O)NC1CCCC1)N(C(=O)Cn1nnc(-c2ccc(C)cc2)n1)C1CCCC1 (stereo not drawn) | -54 | . | - | ? | -
N#C/C(=C\c1cccnc1)c1nc2ccccc2[nH]1 | - | - | - | . | -
O=[N+]([O-])c1ccccc1/C=C\C=N\N1CCN(c2ccccc2)CC1 | -53 | - | - | - | -
O=c1cc(Cc2ccc([N+](=O)[O-])cc2)[nH]c(=O)[nH]1 | - | . | - | - | -
CCOc1ccc(NC(=O)CN(C)C(=O)C2CCN(C(=O)Nc3ccccc3)CC2)cc1OCC | - | . | - | - | -
Cc1ccc(OCC(O)Cn2c(=N)n(Cc3ccccc3)c3ccccc32)cc1 (stereo not drawn) | -89.7 | - | - | ? | ?
OCC1(Cc2ccc(Cl)cc2)CCN(CCCc2ccccc2)CC1 | -77.3 | - | - | - | -
O=C1c2ccccc2S(=O)(=O)N1CCS(=O)(=O)c1ccc(F)cc1 | -76.2 | - | - | - | -
CC1CC(C)(C)CC2(C1)NC(=O)N(CC(=O)N1CCN(Cc3ccc(C#N)cc3)CC1)C2=O (stereo not drawn) | - | - | - | - | -
CC(C)c1ccc(-c2nnn(CCC(=O)O)n2)cc1 | - | - | - | - | 0.562µM
O=C(C=Cc1ccccc1)c1cc(Br)ccc1O | - | . | - | - | -
CCN(Cc1ccccc1)S(=O)(=O)c1ccc(C(=O)N(CCCN(C)C)c2nc3c(C)c(C)ccc3s2)cc1 | -84.0 | - | - | ? | -
O=C(C1=C[C@H](C2CCCCC2)C[C@H](OCc2ccc(CO)cc2)O1)N1CCN(Cc2ccccc2)CC1 | - | - | - | ? | ?
COC(=O)c1ccc(CNC(=O)COC(=O)/C=C/c2cccc(OC)c2)cc1 | - | . | - | - | .
O=C(NCc1ccc(F)cc1)c1cnc(Cl)c(Cl)c1 | -79 | - | - | - | -
SMILES | IL-1B inflam inh | USP2a block | USP1-UAF1 inh | S2 tox | ATXN2 expr inh
O=C(/C=C/c1cccc(O)c1)c1cccnc1 | - | - | - | ? | -
O=C(Nc1ccc(F)cc1)N1CCC(c2nc3c(nnn3Cc3ccccc3Cl)c(=O)[nH]2)CC1 | -74 | - | - | - | -
COc1ccc(-c2cn3nc(N4CCC(C(=O)NCc5cccc(Cl)c5)CC4)sc3n2)cc1 | . | . | - | . | .
CC1(C)N=C(SCC(=O)Nc2ccc(Cl)cc2Cl)C(c2ccccc2)=N1 | -87 | - | - | - | -
CCNc1nc(NCC)n2c(SC(C(=O)Nc3cc(Cl)cc(Cl)c3)c3ccccc3)nnc2n1 (stereo not drawn) | - | - | - | . | 25.1µM
CC1Cc2cccc3ccc(=O)n(c23)C1 (stereo not drawn) | - | . | - | - | -
CCC(=O)N/C(N)=N/c1nc(C)c2cc(C)c(C)cc2n1 | . | - | - | - | -
COc1ccc2c(c1)c1c(c(=O)n(-c3cccc(C)c3)c(=O)n1CC(=O)Nc1c(C)cc(C)cc1C)n2C | . | . | - | - | -
CCOc1ccc(C(=O)OCc2cc(=O)n3cc(C)sc3n2)cc1 | . | . | - | - | -
Cc1cc(C)c2cc(C)c3nnc(SCC(=O)NCc4ccc5c(c4)OCO5)n3c2c1 | -59 | - | - | - | -
COc1ccc(C(=O)/C=C/c2ccc(OC)c(CN3CCOCC3)c2)cc1 | -100 | - | - | ? | -
